Of roughly 8,800 targets only a part is listed; those with a hit were picked by preference. About 0.5% of all pairs of compound and target were hits.
Key:
Assay in all cases: log2 fold change, soluble protein after heating vs DMSO (PISA); higher = thermal stabilisation; K562 lysate, 10 uM; active = over 0.2 and 3.5 SD of the protein, either way, in both replicates (recomputed)
[1] = compound: CS(=O)(=O)CCNCc1ccc(-c2ccc3ncnc(Nc4ccc(OCc5cccc(F)c5)c(Cl)c4)c3c2)o1 [lapatinib]
How it was run: (§1)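 K562 pellets were dounce-homogenised in PBS pH 7.4 containing 1 mM MgCl2, and the crude extract, at 1 mg/mL protein, was exposed to 10 μM compound for 30 min. Aliquots were heated for 3 min across 48°C-58°C, pooled, brought to 0.5% NP-40 at 4°C and spun at 21,000xg for 90 min, with the supernatant taken as soluble protein. TMTpro 16plex LC-MS/MS with equalised channel sums quantified that protein. Values are log-two fold changes in thermal stability relative to solvent controls, taken from duplicates.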

[2] = compound: CS(=O)(=O)N1CCN(Cc2cc3nc(-c4cccc5[nH]ncc45)nc(N4CCOCC4)c3s2)CC1 [pictilisib]
How it was run: as §1

[3] = compound: C[C@@H](Oc1cc(-c2cnn(C3CCNCC3)c2)cnc1N)c1c(Cl)ccc(F)c1Cl [crizotinib]
How it was run: as §1

[4] = compound: C[C@H](C1=CC=C(C=C1)C(=O)NC2=C3C=CNC3=NC=C2)N
How it was run: as §1

[5] = compound: C[C@H](Nc1ncnc2nc[nH]c12)c1cc2cccc(Cl)c2c(=O)n1-c1ccccc1 [duvelisib]
How it was run: as §1

[6] = compound: Cc1cc(Nc2cc(CN3CCOCC3)c3nc(C)c(Cc4ccc(Cl)cc4F)n3n2)n[nH]1 [gandotinib]
How it was run: as §1

[7] = compound: Cc1cc(Nc2cc(N3CCN(C)CC3)nc(Sc3ccc(NC(=O)C4CC4)cc3)n2)n[nH]1 [tozasertib]
How it was run: as §1

[8] = compound: Cc1ccc(-n2nc(C(C)(C)C)cc2NC(=O)Nc2ccc(OCCN3CCOCC3)c3ccccc23)cc1 [doramapimod]
How it was run: as §1

[9] = compound: Cc1ccc(NC(=O)c2ccc(CN3CC[C@H](N(C)C)C3)c(C(F)(F)F)c2)cc1Nc1nccc(-c2cncnc2)n1 [bafetinib]
How it was run: as §1

[10] = compound: Cc1cccc(CC(=O)N2CCc3c2ccc(-c2cn(C)c4ncnc(N)c24)c3F)n1
How it was run: as §1

[11] = compound: Cc1cn(-c2cc(NC(=O)c3ccc(C)c(Nc4nccc(-c5cccnc5)n4)c3)cc(C(F)(F)F)c2)cn1 [nilotinib]
How it was run: as §1

[12] = compound: Cc1nc(Nc2n[nH]c3c2CN(C(=O)N[C@H](CN(C)C)c2ccccc2)C3(C)C)c2sccc2n1
How it was run: as §1

[13] = compound: Cc1nc(Nc2ncc(C(=O)Nc3c(C)cccc3Cl)s2)cc(N2CCN(CCO)CC2)n1 [dasatinib]
How it was run: as §1

[14] = compound: Cc1ncc(-c2ccnc(Nc3ccc(S(C)(=O)=O)cc3)n2)n1C(C)C
How it was run: as §1

[15] = compound: Cn1cc(-c2ccc3c(c2)CCN3C(=O)Cc2cccc(C(F)(F)F)c2)c2c(N)ncnc21
How it was run: as §1

[16] = compound: Cn1cc(CNCC2CCN(c3ncc(C(=O)NO)cn3)CC2)c2ccccc21 [quisinostat]
How it was run: as §1

[17] = compound: Cn1cncc1[C@@](N)(c1ccc(Cl)cc1)c1ccc2c(c1)c(-c1cccc(Cl)c1)cc(=O)n2C [tipifarnib]
How it was run: as §1

[18] = compound: NC(=O)Nc1cc(-c2cccc(F)c2)sc1C(=O)N[C@H]1CCCNC1
How it was run: as §1

[19] = compound: NC(=O)c1cnc(N[C@@H]2CCCC[C@@H]2N)nc1Nc1cccc(-n2nccn2)c1
How it was run: as §1

[20] = compound: NC1(c2ccc(-c3nc4ccn5c(=O)[nH]nc5c4cc3-c3ccccc3)cc2)CCC1
How it was run: as §1

Measured: log2 fold change

PAFAH1B3 (UniProt Q15102)
Sequence of UniProt Q15102 (Q15102 whole entry, looked up): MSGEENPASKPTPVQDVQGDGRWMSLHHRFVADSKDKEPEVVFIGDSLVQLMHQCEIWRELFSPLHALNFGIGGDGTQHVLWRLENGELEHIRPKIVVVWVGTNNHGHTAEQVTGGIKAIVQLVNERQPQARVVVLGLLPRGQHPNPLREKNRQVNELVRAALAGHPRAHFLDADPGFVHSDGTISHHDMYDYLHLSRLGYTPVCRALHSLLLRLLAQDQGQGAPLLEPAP
inactive: [1] -0.034 | [2] -0.024 | [3] -0.01 | [4] -0.016 | [5] -0.024 | [6] -0.001 | [7] 0.054 | [8] 0 | [9] 0.048 | [10] -0.001 | [11] 0.005 | [12] 0.036 | [13] -0.057 | [14] -0.026 | [15] 0.03 | [16] 0.01 | [17] -0.01 | [18] -0.009 | [19] 0.031 | [20] 0.021

PARG (UniProt Q86W56)
Sequence of UniProt Q86W56 (Q86W56 whole entry, looked up): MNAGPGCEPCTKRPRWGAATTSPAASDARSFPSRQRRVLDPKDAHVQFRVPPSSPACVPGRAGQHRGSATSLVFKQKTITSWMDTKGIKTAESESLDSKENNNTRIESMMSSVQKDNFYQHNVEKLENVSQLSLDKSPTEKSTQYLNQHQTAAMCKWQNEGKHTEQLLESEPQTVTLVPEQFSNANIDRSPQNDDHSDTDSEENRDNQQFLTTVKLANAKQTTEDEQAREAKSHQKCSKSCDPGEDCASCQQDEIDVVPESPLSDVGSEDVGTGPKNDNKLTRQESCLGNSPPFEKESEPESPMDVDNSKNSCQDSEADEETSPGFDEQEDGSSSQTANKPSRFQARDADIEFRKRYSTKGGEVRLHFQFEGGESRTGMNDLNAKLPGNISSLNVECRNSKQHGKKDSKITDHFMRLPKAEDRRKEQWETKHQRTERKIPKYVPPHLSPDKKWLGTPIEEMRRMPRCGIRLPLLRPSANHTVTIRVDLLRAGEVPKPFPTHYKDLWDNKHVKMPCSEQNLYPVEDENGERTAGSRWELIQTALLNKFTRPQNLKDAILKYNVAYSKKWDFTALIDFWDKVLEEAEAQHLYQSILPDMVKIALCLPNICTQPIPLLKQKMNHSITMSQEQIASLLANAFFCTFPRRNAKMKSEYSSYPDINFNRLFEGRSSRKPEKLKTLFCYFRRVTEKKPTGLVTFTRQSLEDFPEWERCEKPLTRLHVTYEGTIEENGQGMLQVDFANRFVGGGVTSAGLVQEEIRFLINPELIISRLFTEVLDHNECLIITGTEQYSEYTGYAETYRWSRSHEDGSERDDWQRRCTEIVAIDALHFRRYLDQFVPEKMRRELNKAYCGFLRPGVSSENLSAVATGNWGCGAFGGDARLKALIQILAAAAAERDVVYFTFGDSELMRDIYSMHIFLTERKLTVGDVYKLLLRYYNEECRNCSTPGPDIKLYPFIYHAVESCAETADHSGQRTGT
inactive: [1] 0.017 | [2] -0.035 | [3] -0.058 | [4] 0.047 | [5] -0.02 | [6] -0.065 | [7] -0.033 | [8] 0.005 | [9] -0.004 | [10] -0.01 | [11] 0.006 | [12] 0.017 | [13] -0.033 | [14] 0.007 | [15] -0.004 | [16] -0.081 | [17] -0.007 | [18] 0.097 | [19] 0.006 | [20] 0.006

NUSAP1 (UniProt Q9BXS6)
inactive: [1] -0.004 | [2] -0.018 | [3] 0.045 | [5] -0.022 | [6] 0.141 | [7] -0.001 | [8] -0.011 | [9] 0.008 | [11] -0.001 | [12] 0.004 | [13] 0.045 | [14] -0.009 | [15] -0.047 | [16] 0.038 | [17] -0.016 | [18] -0.024 | [19] 0.002 | [20] -0.055
active: [4] -0.334 | [10] 0.217

PARD3 (UniProt Q8TEW0)
inactive: [1] -0.143 | [2] -0.155 | [3] -0.096 | [4] 0.014 | [5] -0.102 | [6] 0.122 | [7] 0.064 | [8] -0.058 | [9] -0.054 | [10] 0.069 | [11] -0.114 | [12] -0.109 | [13] 0.021 | [14] -0.031 | [15] 0.024 | [16] -0.002 | [17] 0.121 | [18] 0.029 | [19] 0.199 | [20] 0.105

NOB1 (UniProt Q9ULX3)
inactive: [1] 0.027 | [2] 0.01 | [3] -0.019 | [5] -0.033 | [6] -0.084 | [7] 0.011 | [8] -0.023 | [9] -0.041 | [10] -0.048 | [11] 0.018 | [12] -0.026 | [13] 0.004 | [14] -0.066 | [15] 0.044 | [16] 0.041 | [17] 0 | [18] 0.043 | [19] -0.018 | [20] 0.058
active: [4] 0.283

OGT (UniProt O15294)
Sequence of UniProt O15294 (O15294 whole entry, looked up): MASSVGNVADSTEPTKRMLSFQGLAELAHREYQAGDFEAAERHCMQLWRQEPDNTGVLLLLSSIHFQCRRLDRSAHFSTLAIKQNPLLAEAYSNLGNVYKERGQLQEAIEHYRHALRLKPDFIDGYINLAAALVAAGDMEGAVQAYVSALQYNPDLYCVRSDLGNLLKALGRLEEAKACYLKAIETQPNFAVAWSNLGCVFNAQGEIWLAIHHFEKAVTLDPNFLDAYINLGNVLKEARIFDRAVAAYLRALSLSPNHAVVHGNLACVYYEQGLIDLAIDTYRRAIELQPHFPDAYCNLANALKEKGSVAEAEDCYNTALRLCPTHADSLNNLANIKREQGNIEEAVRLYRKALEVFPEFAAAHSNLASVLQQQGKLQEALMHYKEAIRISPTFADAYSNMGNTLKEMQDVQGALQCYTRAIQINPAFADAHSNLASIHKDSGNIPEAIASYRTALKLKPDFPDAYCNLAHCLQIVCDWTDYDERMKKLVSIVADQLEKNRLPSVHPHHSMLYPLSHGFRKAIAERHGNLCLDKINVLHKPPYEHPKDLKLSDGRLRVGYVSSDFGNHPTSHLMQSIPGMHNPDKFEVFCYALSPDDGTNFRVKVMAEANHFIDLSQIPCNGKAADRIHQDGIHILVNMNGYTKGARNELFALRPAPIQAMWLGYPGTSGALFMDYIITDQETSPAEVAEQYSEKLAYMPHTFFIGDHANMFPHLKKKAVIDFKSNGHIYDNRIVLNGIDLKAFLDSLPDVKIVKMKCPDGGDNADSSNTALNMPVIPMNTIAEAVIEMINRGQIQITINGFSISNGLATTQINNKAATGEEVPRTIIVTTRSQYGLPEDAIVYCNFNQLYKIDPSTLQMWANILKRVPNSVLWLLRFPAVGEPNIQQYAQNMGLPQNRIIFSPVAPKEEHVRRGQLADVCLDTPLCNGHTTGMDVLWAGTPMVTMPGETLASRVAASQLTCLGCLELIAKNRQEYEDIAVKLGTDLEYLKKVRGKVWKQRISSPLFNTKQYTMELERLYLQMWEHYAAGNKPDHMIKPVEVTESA
inactive: [1] -0.006 | [2] -0.038 | [3] -0.038 | [4] -0.016 | [5] -0.016 | [6] -0.086 | [7] 0.016 | [8] 0.009 | [9] -0.011 | [10] -0.029 | [11] 0.018 | [12] 0.01 | [13] -0.027 | [14] -0.002 | [15] 0.041 | [16] -0.067 | [17] -0.012 | [18] 0.026 | [19] 0.009 | [20] -0.023

MYO1D (UniProt O94832)
Sequence of UniProt O94832 (O94832 whole entry, looked up): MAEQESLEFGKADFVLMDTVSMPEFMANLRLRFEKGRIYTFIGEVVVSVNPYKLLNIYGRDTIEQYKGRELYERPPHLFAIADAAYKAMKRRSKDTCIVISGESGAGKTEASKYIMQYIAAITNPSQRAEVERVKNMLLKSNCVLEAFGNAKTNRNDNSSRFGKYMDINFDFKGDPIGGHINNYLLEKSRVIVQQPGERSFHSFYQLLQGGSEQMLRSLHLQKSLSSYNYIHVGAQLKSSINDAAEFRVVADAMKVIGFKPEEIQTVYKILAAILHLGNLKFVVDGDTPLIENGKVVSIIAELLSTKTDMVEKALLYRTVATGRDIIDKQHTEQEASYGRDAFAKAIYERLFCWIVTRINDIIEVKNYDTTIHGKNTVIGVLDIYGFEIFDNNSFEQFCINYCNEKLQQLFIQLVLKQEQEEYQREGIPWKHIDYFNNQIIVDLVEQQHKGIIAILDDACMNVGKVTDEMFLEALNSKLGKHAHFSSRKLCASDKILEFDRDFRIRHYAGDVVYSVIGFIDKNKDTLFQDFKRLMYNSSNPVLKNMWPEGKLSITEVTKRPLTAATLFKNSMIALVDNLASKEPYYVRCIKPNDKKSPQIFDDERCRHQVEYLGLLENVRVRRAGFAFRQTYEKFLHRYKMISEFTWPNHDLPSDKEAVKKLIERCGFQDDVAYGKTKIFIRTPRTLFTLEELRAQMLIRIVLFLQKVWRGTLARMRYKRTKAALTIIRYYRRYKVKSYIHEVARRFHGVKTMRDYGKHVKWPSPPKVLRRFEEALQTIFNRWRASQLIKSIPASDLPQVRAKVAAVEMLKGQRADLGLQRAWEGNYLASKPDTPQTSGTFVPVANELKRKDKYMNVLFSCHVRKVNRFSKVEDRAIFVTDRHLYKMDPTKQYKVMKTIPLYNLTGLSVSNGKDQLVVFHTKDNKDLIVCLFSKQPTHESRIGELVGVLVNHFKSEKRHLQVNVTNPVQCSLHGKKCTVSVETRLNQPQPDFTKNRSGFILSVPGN
inactive: [1] 0.014 | [2] -0.051 | [3] -0.035 | [4] 0.016 | [5] -0.028 | [6] -0.072 | [7] 0.01 | [8] 0.011 | [9] -0.041 | [10] -0.005 | [11] 0.002 | [12] -0.01 | [13] -0.036 | [14] -0.006 | [15] 0.016 | [16] -0.031 | [17] -0.004 | [18] 0.05 | [19] 0 | [20] -0.042

MTA1 (UniProt Q13330)
inactive: [1] -0.002 | [2] 0 | [3] -0.008 | [4] 0.001 | [5] -0.059 | [6] -0.067 | [7] -0.002 | [8] -0.009 | [9] 0.023 | [10] 0.017 | [11] 0.042 | [12] 0.01 | [13] -0.023 | [14] 0.033 | [15] 0.005 | [16] -0.089 | [17] -0.03 | [18] 0.052 | [19] -0.033 | [20] -0.004

MTMR6 (UniProt Q9Y217)
Sequence of UniProt Q9Y217 (Q9Y217 whole entry, looked up): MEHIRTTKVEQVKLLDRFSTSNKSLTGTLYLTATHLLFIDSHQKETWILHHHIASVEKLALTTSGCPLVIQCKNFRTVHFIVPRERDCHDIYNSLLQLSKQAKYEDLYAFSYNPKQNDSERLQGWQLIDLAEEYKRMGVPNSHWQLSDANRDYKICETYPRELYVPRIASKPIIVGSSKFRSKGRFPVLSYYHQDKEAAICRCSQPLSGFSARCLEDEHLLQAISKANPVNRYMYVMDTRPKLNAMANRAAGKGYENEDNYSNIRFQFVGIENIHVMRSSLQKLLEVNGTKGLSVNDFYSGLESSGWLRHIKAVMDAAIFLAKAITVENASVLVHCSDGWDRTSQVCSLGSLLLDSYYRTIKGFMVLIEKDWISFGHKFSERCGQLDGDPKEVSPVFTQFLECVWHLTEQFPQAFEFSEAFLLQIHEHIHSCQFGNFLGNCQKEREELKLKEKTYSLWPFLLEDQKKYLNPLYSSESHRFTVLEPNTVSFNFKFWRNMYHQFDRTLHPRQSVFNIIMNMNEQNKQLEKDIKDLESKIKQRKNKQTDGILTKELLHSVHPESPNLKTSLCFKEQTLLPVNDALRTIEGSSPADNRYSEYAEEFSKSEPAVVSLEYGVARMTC
inactive: [1] 0.017 | [2] 0.025 | [3] -0.037 | [4] 0.071 | [5] 0.02 | [6] -0.024 | [7] 0.014 | [8] 0.056 | [9] 0.001 | [10] -0.113 | [11] -0.04 | [12] 0.063 | [13] -0.036 | [14] -0.026 | [15] -0.076 | [16] -0.116 | [17] -0.024 | [18] 0.086 | [19] -0.007 | [20] -0.032

NUP160 (UniProt Q12769)
inactive: [1] 0.004 | [2] -0.046 | [3] -0.028 | [4] 0.003 | [5] -0.007 | [6] -0.102 | [7] 0.015 | [8] 0.032 | [9] -0.059 | [10] -0.007 | [11] 0.014 | [12] -0.025 | [13] -0.092 | [14] -0.032 | [15] 0.021 | [16] -0.032 | [17] -0.031 | [18] 0.009 | [19] 0.002 | [20] -0.018

OARD1 (UniProt Q9Y530)
Sequence of UniProt Q9Y530 (Q9Y530 whole entry, looked up): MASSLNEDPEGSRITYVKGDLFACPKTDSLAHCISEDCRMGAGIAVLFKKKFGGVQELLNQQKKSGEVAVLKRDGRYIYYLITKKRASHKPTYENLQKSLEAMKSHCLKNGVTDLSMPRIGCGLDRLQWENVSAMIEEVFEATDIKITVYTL
inactive: [1] -0.001 | [2] -0.011 | [3] -0.003 | [4] -0.022 | [5] -0.015 | [6] -0.012 | [7] 0.042 | [8] 0.035 | [9] -0.023 | [10] 0.037 | [11] 0.015 | [12] 0.016 | [13] -0.031 | [14] 0.005 | [15] 0.071 | [16] -0.004 | [17] -0.014 | [18] 0.036 | [19] -0.009 | [20] -0.006

NGLY1 (UniProt Q96IV0)
inactive: [1] -0.017 | [2] -0.002 | [3] -0.058 | [4] 0.038 | [5] -0.001 | [6] -0.053 | [7] -0.025 | [8] -0.013 | [9] -0.048 | [10] 0.04 | [11] -0.004 | [12] 0.02 | [13] -0.038 | [14] 0.008 | [15] 0.042 | [16] -0.104 | [17] -0.016 | [18] 0.041 | [19] -0.005 | [20] -0.03

MT-CYB (UniProt P00156)
active: [4] -0.856 | [6] 0.568
inactive: [1] -0.054 | [2] -0.025 | [3] -0.126 | [5] 0.094 | [7] -0.074 | [8] -0.05 | [9] 0.05 | [10] 0.385 | [11] 0.063 | [12] -0.081 | [13] 0.16 | [14] 0.011 | [15] 0 | [16] -0.131 | [17] -0.184 | [18] -0.003 | [19] -0.037 | [20] -0.06

MTFP1 (UniProt Q9UDX5)
Sequence of UniProt Q9UDX5 (Q9UDX5 whole entry, looked up): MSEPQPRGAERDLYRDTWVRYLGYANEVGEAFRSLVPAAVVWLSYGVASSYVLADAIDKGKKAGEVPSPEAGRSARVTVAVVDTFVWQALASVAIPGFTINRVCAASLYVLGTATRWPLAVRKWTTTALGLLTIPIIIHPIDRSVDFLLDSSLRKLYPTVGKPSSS
active: [4] -0.364
inactive: [1] 0.026 | [2] 0.017 | [3] 0.097 | [5] -0.01 | [6] 0.059 | [7] 0.006 | [8] -0.043 | [9] 0.01 | [10] 0.067 | [11] 0.044 | [12] -0.021 | [13] 0.069 | [14] 0.043 | [15] 0.008 | [16] 0.133 | [17] -0.014 | [18] 0.02 | [19] -0.103 | [20] -0.004

PBK (UniProt Q96KB5)
inactive: [1] -0.024 | [2] -0.011 | [3] -0.005 | [4] 0.013 | [5] -0.006 | [6] -0.066 | [7] -0.005 | [8] -0.021 | [9] -0.02 | [10] -0.01 | [11] -0.01 | [12] 0.006 | [13] -0.035 | [14] 0.017 | [15] 0.017 | [16] -0.02 | [17] 0.033 | [18] 0.032 | [19] 0.017 | [20] 0.024

NSUN2 (UniProt Q08J23)
Sequence of UniProt Q08J23 (Q08J23 whole entry, looked up): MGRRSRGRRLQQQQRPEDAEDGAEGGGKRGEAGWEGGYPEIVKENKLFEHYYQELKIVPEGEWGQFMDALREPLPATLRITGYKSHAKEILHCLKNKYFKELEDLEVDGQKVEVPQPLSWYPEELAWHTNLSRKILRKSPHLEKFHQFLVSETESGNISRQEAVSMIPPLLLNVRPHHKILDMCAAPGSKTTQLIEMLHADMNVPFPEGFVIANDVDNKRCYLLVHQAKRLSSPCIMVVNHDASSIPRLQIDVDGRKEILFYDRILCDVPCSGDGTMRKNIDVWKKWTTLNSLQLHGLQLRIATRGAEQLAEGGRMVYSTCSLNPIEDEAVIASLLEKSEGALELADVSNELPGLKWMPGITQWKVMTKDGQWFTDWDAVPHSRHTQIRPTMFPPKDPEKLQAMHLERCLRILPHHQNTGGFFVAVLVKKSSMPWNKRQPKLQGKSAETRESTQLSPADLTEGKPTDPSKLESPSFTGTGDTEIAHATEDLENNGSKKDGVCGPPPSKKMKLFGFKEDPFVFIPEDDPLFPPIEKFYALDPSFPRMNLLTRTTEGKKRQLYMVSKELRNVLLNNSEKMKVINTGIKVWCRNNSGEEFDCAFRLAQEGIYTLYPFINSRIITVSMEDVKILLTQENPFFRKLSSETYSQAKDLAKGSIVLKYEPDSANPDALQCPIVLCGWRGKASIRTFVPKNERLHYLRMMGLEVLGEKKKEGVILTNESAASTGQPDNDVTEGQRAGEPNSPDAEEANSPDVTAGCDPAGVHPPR
inactive: [1] -0.009 | [2] -0.006 | [3] -0.024 | [4] 0.072 | [5] -0.005 | [6] -0.05 | [7] -0.011 | [8] -0.009 | [9] -0.038 | [10] -0.007 | [11] 0.013 | [12] -0.004 | [13] -0.023 | [14] -0.005 | [15] 0.022 | [16] 0.007 | [17] 0.027 | [18] 0.024 | [19] -0.009 | [20] -0.011

Source: the supplement of paper PMC10849652
